The nature of experiment [1]: Quantitative High-Throughput drug screen in 47 multiple myeloma cell lines against the NCATS MIPE library collection: FR4_PLB cell viability assay (AID 1918924; note: nearly all actives have a fitted effect of over 35% in size; note: potency is the fitted concentration of half-maximal effect). An outline of the steps:
(§1)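 Luminescent ATP measurement with CellTiter-Glo gives viability, scaled between DMSO-only wells (100%) and media-only wells (0%). Cells, 500 per well, faced library compounds for 48 hours at 37C.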

Experiment [2] is described as follows: Quantitative High-Throughput drug screen in 47 multiple myeloma cell lines against the NCATS MIPE library collection: Delta47_JCRB cell viability assay (AID 1918925; note: nearly all actives have a fitted effect of over 45% in size; note: potency is the fitted concentration of half-maximal effect). The gist of the method:
(§2)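 Relative luminescence from CellTiter-Glo served as the viability signal, referenced to DMSO-treated (100%) and cell-free medium (0%) controls. Treatment lasted 48 hours at 37C with 500 cells per well.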

A short description of experiment [3]: Quantitative High-Throughput drug screen in 47 multiple myeloma cell lines against the NCATS MIPE library collection: AMO1_DSMZ cell viability assay (AID 1918927; note: nearly all actives have a fitted effect of over 30% in size). The gist of the method:
as §2

Experiment [4] in a line: Quantitative High-Throughput drug screen in 47 multiple myeloma cell lines against the NCATS MIPE library collection: ARP1_JJKsccF8 cell viability assay (AID 1918928; note: nearly all actives have a fitted effect of over 40% in size; note: potency is the fitted concentration of half-maximal effect). An outline of the steps: (§3)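 Myeloma cells at 500 per well in 1536-well format treated with MIPE 4.0 library by pin transfer for 48 h at 37C, 5% CO2. Viability from ATP luminescence (CellTiter-Glo), normalized to DMSO (100%) and media-only (0%) wells.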

Experiment [5] can be described thus: Quantitative High-Throughput drug screen in 47 multiple myeloma cell lines against the NCATS MIPE library collection: ARD_JJKsccE7 cell viability assay (AID 1918929; note: potency is the fitted concentration of half-maximal effect). The gist of the method: as §2
The nature of experiment [6]: Quantitative High-Throughput drug screen in 47 multiple myeloma cell lines against the NCATS MIPE library collection: KMM1_JCRB cell viability assay (AID 1918960). Note: nearly all actives have a fitted effect of over 30% in size. Note: potency is the fitted concentration of half-maximal effect. An outline of the steps:
as §3

A short description of experiment [7]: Quantitative High-Throughput drug screen in 47 multiple myeloma cell lines against the NCATS MIPE library collection: JIM3_ECACC cell viability assay (AID 1918963; note: nearly all actives have a fitted effect of over 35% in size; note: potency is the fitted concentration of half-maximal effect). An outline of the steps: as §1
Experiment [8] in a line: Quantitative High-Throughput drug screen in 47 multiple myeloma cell lines against the NCATS MIPE library collection: INA6_PLB cell viability assay (AID 1918965; note: nearly all actives have a fitted effect of over 55% in size; note: potency is the fitted concentration of half-maximal effect). The gist of the method:
(§4)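 Steps: seed 500 cells per well; pin-transfer MIPE 4.0 library; incubate 48 h at 37C, 5% CO2, humidified; add CellTiter-Glo, 5 min room temperature; read luminescence.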

A short description of experiment [9]: Quantitative High-Throughput drug screen in 47 multiple myeloma cell lines against the NCATS MIPE library collection: Karpas25_ECACC cell viability assay (AID 1918968; note: nearly all actives have a fitted effect of over 35% in size; note: potency is the fitted concentration of half-maximal effect). An outline of the steps:
as §2

Experiment [10] in a line: Quantitative High-Throughput drug screen in 47 multiple myeloma cell lines against the NCATS MIPE library collection: EJM_DSMZ cell viability assay (AID 1918926; note: nearly all actives have a fitted effect of over 30% in size; note: potency is the fitted concentration of half-maximal effect). An outline of the steps:
as §2

Experiment [11] is described as follows: Quantitative High-Throughput drug screen in 47 multiple myeloma cell lines against the NCATS MIPE library collection: Karpas620_DSMZ cell viability assay (AID 1918959). Note: nearly all actives have a fitted effect of over 30% in size. Note: potency is the fitted concentration of half-maximal effect. An outline of the steps: as §1
Experiment [12] can be described thus: Quantitative High-Throughput drug screen in 47 multiple myeloma cell lines against the NCATS MIPE library collection: Karpas417_ECACC cell viability assay (AID 1918961). Note: potency is the fitted concentration of half-maximal effect. The note with it: Karpas417 myeloma viability, CellTiter-Glo ATP luminescence, 48 h; viability (% of DMSO): at 45.8 µM (top of the series). The gist of the method:
as §4
(Cellular ATP, detected with luciferase, serves as a proxy for viable cell number.)

Experiment [13] in a line: Quantitative High-Throughput drug screen in 47 multiple myeloma cell lines against the NCATS MIPE library collection: JJN3_DSMZ cell viability assay (AID 1918966; note: nearly all actives have a fitted effect of over 50% in size; note: potency is the fitted concentration of half-maximal effect). The gist of the method: as §2
Experiment [14] in a line: Quantitative High-Throughput drug screen in 47 multiple myeloma cell lines against the NCATS MIPE library collection: KMS27_JCRB cell viability assay (AID 1918970). Note: nearly all actives have a fitted effect of over 30% in size. Note: potency is the fitted concentration of half-maximal effect. The note with it: KMS27 myeloma cells, CellTiter-Glo ATP viability, 48 h; viability (% of DMSO): at 45.8 µM (top of the series). An outline of the steps:
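Viability inhibition screen, 48 h compound exposure, luminescent ATP read-out.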

A short description of experiment [15]: Quantitative High-Throughput drug screen in 47 multiple myeloma cell lines against the NCATS MIPE library collection: KMS12BM_JCRB cell viability assay (AID 1918971). Note: nearly all actives have a fitted effect of over 35% in size. Note: potency is the fitted concentration of half-maximal effect. The gist of the method: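 Inhibition of cell viability is measured here. Each line was plated at 500 cells per well, treated with MIPE 4.0 drugs, kept 48 hours at 37C, then assayed for ATP content by CellTiter-Glo luminescence.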

Experiment [16] can be described thus: Quantitative High-Throughput drug screen in 47 multiple myeloma cell lines against the NCATS MIPE library collection: JIM1_ECACC cell viability assay (AID 1918964; note: potency is the fitted concentration of half-maximal effect). The gist of the method:
as §2

Experiment [17] can be described thus: Quantitative High-Throughput drug screen in 47 multiple myeloma cell lines against the NCATS MIPE library collection: H1112_PLB cell viability assay (AID 1918967; note: nearly all actives have a fitted effect of over 30% in size; note: potency is the fitted concentration of half-maximal effect). The gist of the method: as §2
A short description of experiment [18]: Quantitative High-Throughput drug screen in 47 multiple myeloma cell lines against the NCATS MIPE library collection: KHM11_PLB cell viability assay (AID 1918962). Note: nearly all actives have a fitted effect of over 35% in size. The gist of the method:
as §1

Drawing on PubChem BioAssay (NCATS), this text covers Potency for eight molecules.

The structures appear in SMILES notation. Records with an inconclusive call do not appear. The source made the active and inactive calls. Calls come from the whole dose curve; as a rule, active = well fitted curve in the direction sought with a large enough effect; inconclusive = small, poorly fitted or top-dose-only effect, or another doubt; inactive = no such curve, though single readings can be large; an effect the other way counts as inactive or inconclusive.

As to `CC(C)N(CCCNC(=O)Nc1ccc(C(C)(C)C)cc1)C[C@H]1O[C@@H](n2cc(Br)c3c(N)ncnc32)[C@H](O)[C@H]1O`, the Potency is 23.5 µM (active) in experiment [1]; 16.6 µM (active) in experiment [2]; 20.9 µM (active) in [4]; 29.6 µM (active) in experiment [7]; 18.7 µM (active) in experiment [8]; 14.8 µM (active) in experiment [9]. Further, the Potency entry in experiment [3], in experiment [5] and in experiment [6] was “inactive” in each case.
On to `CN(C)S(=O)(=O)c1ccc2c(c1)C(=Cc1cc3c([nH]1)CCCC3)C(=O)N2`, for which the Potency in experiment [1] was 2.35 µM (active); in experiment [2], 2.96 µM (active); in experiment [10], 4.69 µM (active); in experiment [11] it was 1.87 µM (active); in [12] it was 1.32 µM (active); in [7], 11.8 µM (active). The Potency in [8] is 3.72 µM (active); in experiment [13] it was 4.69 µM (active); in experiment [9] it was 16.6 µM (active); in [14] it was 3.32 µM (active); in experiment [15], 8.33 µM (active). The Potency result in [6] is “inactive”.
Consider `OC1CCC(Nc2ncc3nc(Nc4c(F)cc(F)cc4F)n([C@@H]4CCOC4)c3n2)CC1` (stereo partly specified), for which the Potency result in experiment [1] and in [11] was “inactive” in each case. The Potency in experiment [2] was 8.33 µM (active); in [10] it was 0.0012 µM (active); in experiment [4], 33.2 µM (active); in [16], 16.6 µM (active); in [8], 14.8 µM (active); in experiment [15], 23.5 µM (active).
For `COc1cc2c(cc1Cc1cccc(Cl)c1F)c(=O)c(C(=O)O)cn2[C@H](CO)C(C)C`, the Potency was 20.9 µM (active) in experiment [1]; 20.9 µM (active) in [2]; 20.9 µM (active) in experiment [10]; 16.6 µM (active) in experiment [4]; 20.9 µM (active) in experiment [7]; 13.2 µM (active) in [8]. Besides, the Potency was 16.6 µM (active) in experiment [13] and 6.62 µM (active) in experiment [15].
Consider `CN[C@H]1[C@@H](O[C@@H]2[C@H](O[C@@H]3[C@@H](O)[C@@H](O)[C@@H](N=C(N)N)[C@@H](O)[C@@H]3N=C(N)N)O[C@H](C)[C@@]2(O)C=O)O[C@@H](CO)[C@@H](O)[C@H]1O`, for which the Potency entry in [1], in experiment [2], in experiment [10], in experiment [4], in [11] and in experiment [6] was “inactive” throughout. Moreover, the Potency result in experiment [7], in experiment [16], in [8], in experiment [17] and in [15] was “inactive” throughout.
Take `O=c1[nH]c(=O)n([C@H]2C[C@@H](O)[C@@H](CO)O2)cc1I`: the Potency entry in experiment [1], in [2], in experiment [10], in experiment [4], in experiment [11] and in [16] was “inactive” each time. Besides, the Potency entry in experiment [13], in experiment [17], in experiment [9] and in experiment [15] was “inactive” in each case. The Potency in [5] was 3.32 µM (active).
`CCCCCCCCCCCCCCCC(=O)O[C@H]1[C@@H](O)[C@@H](O)[C@@H]([C@H](NC(=O)[C@@H]2C[C@@H](CCC)CN2C)[C@H](C)Cl)O[C@@H]1SC`: the Potency result in [1], in [2], in experiment [10], in [3], in experiment [4] and in experiment [16] was “inactive” throughout. Moreover, the Potency in experiment [6] was 8.33 µM (active); in experiment [17], 18.7 µM (active); in experiment [14] it was 7.43 µM (active); in experiment [15] it was 4.69 µM (active).
On to `O=C(O)CCC=CCC[C@@H]1[C@H](N2CCCCC2)[C@@H](O)C[C@@H]1OCc1ccc(-c2ccccc2)cc1`, for which the Potency entry in experiment [1], in experiment [2], in experiment [10], in experiment [4], in experiment [11] and in [6] was “inactive” each time. Also, the Potency result in experiment [18], in [7], in experiment [13], in experiment [17], in [14] and in [15] was “inactive” in each case.
